From PubChem BioAssay (NCI)
The panel holds about 79,000 compounds, 15% with a hit somewhere; the sample as a whole holds those more often. Unmarked numbers belong to inactive results. Calls of active or inactive are those of the source. Rule as the data show it: active = growth inhibition above about 70%; inactive = the rest.

Key:
[1] = NCI Yeast Anticancer Drug Screen. Data for the rad50 strain (AID 155);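 also: 0% = growth of vehicle-only cultures of the same strain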; conditions: S. cerevisiae rad50 strain growth inhibition, stronger effect = higher value
How it was run: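 Vehicle-treated cultures provide the reference for the growth inhibition reported for compound-exposed, repair-deficient yeast.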

[2] = NCI Yeast Anticancer Drug Screen. Data for the mec2-1 strain (AID 157); conditions: S. cerevisiae mec2-1 strain, stronger effect = higher value
How it was run: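 Strain: mec2-1 (DNA repair/cell cycle alteration). Compound exposure, then growth measured; inhibition expressed relative to vehicle.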

[3] = NCI Yeast Anticancer Drug Screen. Data for the sgs1 mgt1 strain (AID 161);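 also: 0% = growth of cultures given vehicle only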; conditions: S. cerevisiae sgs1 mgt1 strain, stronger effect = higher value
How it was run: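 Mutant yeast exposed to compound; growth scored against vehicle-only wells.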

[4] = NCI Yeast Anticancer Drug Screen. Data for the cln2 rad14 strain (AID 165);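 also: 0% = growth equal to vehicle treated cultures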; conditions: S. cerevisiae cln2 rad14 strain, stronger effect = higher value
How it was run: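 Compounds are applied to the cln2 rad14 yeast strain, and growth is then compared with that of vehicle-treated cultures to give inhibition.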

[5] = NCI Yeast Anticancer Drug Screen. Data for the bub3 strain (AID 167); conditions: S. cerevisiae bub3 mutant strain, stronger effect = higher value
How it was run: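 Mutant yeast screening strain plus compound; vehicle-treated cultures serve as the 0% inhibition reference.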

[6] = NCI Yeast Anticancer Drug Screen. Data for the mlh1 rad18 strain (AID 175); conditions: S. cerevisiae mlh1 rad18 strain growth inhibition, stronger effect = higher value
How it was run: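 Read-out is yeast growth inhibition, calculated against vehicle-only controls. The compound was applied to a strain engineered with DNA damage repair alterations.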

[7] = at 5.0 µM (retest, dose inferred, filed as 0.5)
[8] = at 50.0 µM (retest, dose inferred, filed as 5.0)

| Compound | growth inhibition [1, 7] | growth inhibition [1, 8] | growth inhibition ([1]; at 50.0 µM) | growth inhibition [2, 7] | growth inhibition [2, 8] | growth inhibition ([2]; at 50.0 µM) | growth inhibition [3, 7] | growth inhibition [3, 8] | growth inhibition ([3]; at 50.0 µM) | growth inhibition [4, 7] | growth inhibition [4, 8] | growth inhibition ([4]; at 50.0 µM) | growth inhibition [5, 7] | growth inhibition [5, 8] | growth inhibition ([5]; at 50.0 µM) | growth inhibition [6, 7] | growth inhibition [6, 8] | growth inhibition ([6]; at 50.0 µM) |
| --- | --- | --- | --- | --- | --- | --- | --- | --- | --- | --- | --- | --- | --- | --- | --- | --- | --- | --- |
| CC(/C(=N/NC(=O)C(N)=O)c1c(Cl)ccc(Cl)c1O)C1(O)C(=O)Nc2ccccc21 (configuration not stated) | 9% | 53% | 53.8% | 2% | 29% | 57.4% | 9% | 53% | 52.5% | 14% | 18% | 20.5% | 4% | 52% | 44% | 9% | 32% | 86.5% (active) |
| N#Cc1c(-c2ccc(Cl)cc2)c(-c2ccc(Cl)cc2)nn(CCOC(=O)CCC(=O)O)c1=O | 8% | 76% (active) | 89% (active) | -3% | 76% (active) | 88.8% (active) | 22% | 66% | 78.1% (active) | -3% | 86% (active) | 85.2% (active) | 16% | 83% (active) | 84% (active) | 8% | 81% (active) | 87% (active) |
| Cc1c2ccccc2c(C)c2c1ccc1ccccc12 | 73% (active) | 91% (active) | 96.8% (active) | 93% (active) | 91% (active) | 97.5% (active) | 93% (active) | 94% (active) | 97.7% (active) | 60% | 91% (active) | 83.4% (active) | 81% (active) | 93% (active) | 94.3% (active) | 93% (active) | 91% (active) | 98.1% (active) |
| CC(=O)OCC1(O)OCC(OC(C)=O)C(OC(C)=O)C1OC(C)=O (configuration not stated) | 18% | -21% | 12.2% | -15% | -20% | -2.6% | -4% | 9% | 12.6% | 27% | -36% | -2.65% | 6% | -25% | 7.9% | -4% | -14% | 12.9% |
| COc1ccccc1NC(=O)CC(=O)N1N=C(C)C(N=Nc2ccc(C(=O)O)cc2)C1=O (configuration not stated) | 2% | -1% | 0% | 0% | -2% | -4% | -4% | -20% | 2.65% | -2% | 7% | 27.9% | 1% | 16% | -1.05% | 1% | 1% | 2.3% |
| CN(C)CCC(/C=C/c1ccccc1)=N\Nc1ccc(Cl)cc1Cl | 66% | 87% (active) | 99.5% (active) | 32% | 94% (active) | 99.5% (active) | 47% | 91% (active) | 99.4% (active) | 66% | 88% (active) | 98.7% (active) | 80% (active) | 90% (active) | 98.8% (active) | 78% (active) | 91% (active) | 99.5% (active) |
| COc1ccc(N=N/N=c2\sc3cc(OC)ccc3n2C)cc1 | 7% | 80% (active) | 29.4% | 3% | 46% | 5.1% | -2% | 22% | 11.9% | -2% | 63% | 24.5% | -5% | 36% | -3.4% | -6% | 71% (active) | 46.8% |
| CCC(CC)COC(=O)C(C)=O | -2% | 1% | -11.7% | 2% | 0% | 19.4% | 1% | 3% | 18.1% | -1% | -4% | 25.6% | 0% | 5% | 4.3% | -1% | 2% | 26.9% |
| O=S(=O)(Cl)c1ccc(Br)cc1 | 45% | 99% (active) | 37.3% | 68% | 100% (active) | -4.55% | 72% (active) | 99% (active) | 0.15% | 21% | 100% (active) | -76.1% | 84% (active) | 99% (active) | 9.25% | 28% | 99% (active) | 0.55% |
| O=c1c(S(=O)(=O)Oc2ccccc2)coc2cc(F)ccc12 | 99% (active) | 100% (active) | 81.7% (active) | 99% (active) | 100% (active) | 86.7% (active) | 99% (active) | 100% (active) | 90.2% (active) | 99% (active) | 100% (active) | 91.5% (active) | 99% (active) | 100% (active) | 91% (active) | 99% (active) | 100% (active) | 93.1% (active) |
| C[C@]12CCC3[C@@H](CC[C@@H]4c5nonc5CC[C@]34C)C1CCC(=O)N2 (some centres not stated) | 10% | 24% | 50.1% | 5% | 17% | -4.95% | 11% | 27% | 51.5% | 7% | 13% | -3.6% | 6% | 48% | 31.9% | 16% | 21% | 25.4% |
| CCC[CH2][Sn]([CH2]CCC)([O]C(=O)c1c(F)cccc1F)[O]C(=O)c1c(F)cccc1F | 80% (active) | 80% (active) | 88.8% (active) | 66% | 66% | 89.7% (active) | 80% (active) | 80% (active) | 87.3% (active) | 70% (active) | 70% (active) | 86.9% (active) | 72% (active) | 72% (active) | 83.6% (active) | 73% (active) | 73% (active) | 84% (active) |
| O=S(=O)(O)SCCNCCCCCC1CCCCC1 | 20% | 87% (active) | 15.3% | 27% | 94% (active) | 22.5% | 19% | 83% (active) | 65.5% | 32% | 71% (active) | 18.6% | 17% | 95% (active) | 52.2% | 34% | 93% (active) | 30.6% |
| CC1=CC2C(O)(CC(CO)=CC3C4C(C)(C)C4(OC(=O)c4ccccc4)C(OC(=O)c4ccccc4)C(C)C32O)C1=O (configuration not stated) | 95% (active) | 96% (active) | 90.3% (active) | 96% (active) | 98% (active) | 91.7% (active) | 96% (active) | 97% (active) | 92% (active) | 73% (active) | 97% (active) | 88.3% (active) | 95% (active) | 96% (active) | 89.2% (active) | 97% (active) | 97% (active) | 88.6% (active) |
| Cc1cc(Br)c(N2C3=C(CC4=C2CCCC4=O)C(=O)CCC3)c(Br)c1 | 17% | 90% (active) | 96.8% (active) | 7% | 89% (active) | 97.8% (active) | -3% | 80% (active) | 97.8% (active) | 10% | 94% (active) | 93.5% (active) | -10% | 95% (active) | 98.2% (active) | 16% | 97% (active) | 97.8% (active) |
| COc1cc2oc(-c3ccc(O)cc3O)c(CC=C(C)C)c(=O)c2c(O)c1/C=C/C(C)C | 17% | 97% (active) | 89.5% (active) | 8% | 98% (active) | 90.7% (active) | 10% | 97% (active) | 91% (active) | 24% | 98% (active) | 88.8% (active) | 11% | 97% (active) | 88.8% (active) | 9% | 97% (active) | 90.3% (active) |
| O=C(O)C1C(C(=O)O)C23CC2(C(=O)O)C2(C(=O)O)CCC3=C3CCCC312 (configuration not stated) | 3% | 100% (active) | 51.3% | -1% | 99% (active) | 55% | -7% | 100% (active) | 47.8% | -21% | 99% (active) | 19.4% | 5% | 99% (active) | 85.3% (active) | -3% | 100% (active) | 67.8% |
| CC(=O)Oc1c(Cl)cc(Cl)cc1C(c1cc(Cl)cc(Cl)c1OC(C)=O)C(Cl)(Cl)Cl | 6% | 31% | 90.8% (active) | 2% | 25% | 98.3% (active) | -1% | -5% | 83.9% (active) | -10% | 2% | 82.8% (active) | -3% | 20% | 98.3% (active) | -2% | 23% | 95.5% (active) |
| CC(C)(CN1CCCCC1)C(=O)/C=C/c1ccc(Cl)c(Cl)c1 | 60% | 97% (active) | 93.3% (active) | 27% | 98% (active) | 94.7% (active) | 31% | 96% (active) | 93.2% (active) | 28% | 96% (active) | 91.8% (active) | 47% | 96% (active) | 92.9% (active) | 52% | 97% (active) | 92.7% (active) |
